Measured values from the supplement of paper PMC7366291.
Where a name gives a salt, the structure may show the parent alone. ± gives the standard deviation of the averaged measurements.

These compounds were tested on Danio rerio Tg(wt1b:EGFP) embryo, pronephros (assay: glomerular width (mean of left and right), fold change vs DMSO control; higher = wider glomerulus). Settings: 25 µM; exposure: 24-48 hpf.
Outline: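 Using a Fiji macro, distances and angles were calculated from 16 reference points set by hand on maximum projections of pronephroi imaged dorsally (470 nm, 10 z-slices) in agarose-filled 96-well plates. The dechorionated Tg(wt1b:EGFP) zebrafish embryos had received 25 μM compound in 0.5% DMSO in HEPES-buffered E3 with 0.003% PTU from 24 to 48 hpf at 28.5°C. Values more than 2 SD from a feature's mean were excluded. Each feature appears as a fold change over the mean of DMSO-treated embryos from the same day.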

| SMILES | glomerular width |
| --- | --- |
| Nc1nc2c(ncn2COCCO)c(=O)[nH]1 [Acyclovir] | 1.06 ± 0.041 |
| CCCCNc1ccc(C(=O)OCCN(C)C)cc1 | 0.959 ± 0.096 |
| CCCN(CCC)S(=O)(=O)c1ccc(C(=O)O)cc1 [Probenecid] | 0.907 ± 0.091 |
| CC(CNC1CCCCC1)OC(=O)c1ccccc1 (stereo unspecified) [Hexylcaine hydrochloride] | 0.937 ± 0.014 |
| O=C(CCCN1CCN(c2ccccn2)CC1)c1ccc(F)cc1 [Azaperone] | 0.925 ± 0.039 |

The compounds below were run on Danio rerio Tg(wt1b:EGFP) embryo, pronephros (assay: fraction of imaged embryos annotated as normal kidney; higher = less nephrotoxic; extreme values may be limits of the assay). Settings: 25 µM; exposure: 24-48 hpf.
Outline: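 The value given is the share of embryos in each treatment scored as having a normal kidney. To obtain it, dechorionated Tg(wt1b:EGFP) zebrafish embryos were treated from 24 to 48 hpf at 28.5°C with 25 μM compound in 0.5% DMSO, in 5 mM HEPES-buffered E3 with 0.003% PTU. Pronephroi were imaged by widefield fluorescence (470 nm, 10 z-slices), and every embryo was annotated by hand from maximum projections.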

| SMILES | fraction of imaged embryos annotated as normal kidney |
| --- | --- |
| OCCOCCN1CCN(C(c2ccccc2)c2ccc(Cl)cc2)CC1 (stereo unspecified) [Hydroxyzine dihydrochloride] | 1 |
| O=C(O)CCC(=O)c1ccc(-c2ccccc2)cc1 [Fenbufen] | 0.0909 |
| CC(=O)OCC(=O)[C@@]1(OC(C)=O)[C@@H](C)C[C@H]2[C@@H]3C[C@H](F)C4=CC(=O)C=C[C@]4(C)[C@@]3(F)[C@@H](O)C[C@@]21C [Diflorasone Diacetate] | 0.727 |
| CN(Cc1cnc2nc(N)nc(N)c2n1)c1ccc(C(=O)N[C@@H](CCC(=O)O)C(=O)O)cc1 [Methotrexate] | 0.917 |
| CCCCNC(=O)NS(=O)(=O)c1ccc(C)cc1 [Tolbutamide] | 0.833 |
| CC(=O)O[C@]1(C(C)=O)CC[C@H]2[C@@H]3C=C(Cl)C4=CC(=O)CC[C@]4(C)[C@H]3CC[C@@]21C [Chlormadinone acetate] | 0.636 |
| CC(C)C(=O)Nc1ccc([N+](=O)[O-])c(C(F)(F)F)c1 [Flutamide] | 0.667 |
| Cn1c(=O)c2c(ncn2CC(=O)O)n(C)c1=O [Acefylline] | 0.917 |
| CN(C)CCC[C@@]1(c2ccc(F)cc2)OCc2cc(C#N)ccc21 [Escitalopram oxalate] | 0.833 |
| Cc1cccc(C)c1NC(=O)C1CCCCN1C (stereo unspecified) [Mepivacaine hydrochloride] | 0.917 |
| Cc1cc(NS(=O)(=O)c2ccc(N)cc2)no1 [Sulfamethoxazole] | 0.833 |
| CO[C@@]1(NC(=O)CSCC#N)C(=O)N2C(C(=O)O)=C(CSc3nnnn3C)CS[C@@H]21 [Cefmetazole sodium salt] | 0.917 |
| CC1(C)O[C@@H]2[C@@H](CO[C@@]3(COS(N)(=O)=O)OC(C)(C)O[C@@H]23)O1 [Topiramate] | 0.583 |
| Cc1cccc(N(C)C(=S)Oc2ccc3ccccc3c2)c1 [Tolnaftate] | 0.75 |
| CCCCC(=O)N(Cc1ccc(-c2ccccc2-c2nnn[nH]2)cc1)[C@H](C(=O)O)C(C)C [Valsartan] | 1 |
| Cc1cc(-c2ccccc2)nnc1NCCN1CCOCC1 [Minaprine dihydrochloride] | 0.75 |

| SMILES | fraction of imaged embryos annotated as normal kidney |
| --- | --- |
| Nc1nc(=O)[nH]cc1F [Flucytosine] | 0.75 |
| CN1CCOC(c2ccccc2)c2ccccc2C1 (stereo unspecified) [Nefopam hydrochloride] | 0.909 |
| Nc1ccn([C@@H]2O[C@H](CO)[C@@H](O)C2(F)F)c(=O)n1 [Gemcitabine] | 0.917 |
| Clc1ccc(CCC(Cn2ccnc2)Sc2c(Cl)cccc2Cl)cc1 (stereo unspecified) [Butoconazole nitrate] | 0 |
| COc1ccc(CN2CCN(C(c3ccc(F)cc3)c3ccc(F)cc3)CC2)c(OC)c1OC [Lomerizine hydrochloride] | 0.583 |
| CCCCOc1ccc(OCCCN2CCOCC2)cc1 [Pramoxine hydrochloride] | 0.917 |
| C[C@H](N)[C@H](O)c1cccc(O)c1 [Metaraminol bitartrate] | 0.667 |
| CCN(CC)CCN[C@@H](C(=O)OCCC(C)C)c1ccccc1 [Camylofine chlorhydrate] | 0.75 |
| C[C@]12CC[C@@H]3c4ccc(O)cc4CC[C@H]3[C@@H]1CCC2=O [Estrone] | 1 |
| CC(C)Cn1cnc2c(N)nc3ccccc3c21 [Imiquimod] | 1 |
| NCCc1c[nH]cn1 [Histamine dihydrochloride] | 0.833 |
| CN(Cc1cc(Br)cc(Br)c1N)C1CCCCC1 [Bromhexine hydrochloride] | 1 |
| c1ccc(CN(CC2=NCCN2)c2ccccc2)cc1 [Antazoline hydrochloride] | 0.833 |
| N#Cc1ccc(C(c2ccc(C#N)cc2)n2cncn2)cc1 [Letrozole] | 0.917 |
| C=CC[N@@+]12CC[C@@]34c5ccccc5N5/C=C6/[C@H]7C[C@H]8[C@@]9(CC[N@@+]8(CC=C)C/C7=C/CO)c7ccccc7N(/C=C(/[C@@H](C[C@@H]31)/C(=C\CO)C2)[C@H]54)[C@@H]69 [Alcuronium chloride] | 0.833 |
